Assay results from PubChem BioAssay (NCI).
Compounds without any hit were thinned out: in the full panel of roughly 83,000, 20% have a hit.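 Method: cells in 96-well plates; compound added at one concentration; 48 h incubation; percent growth measured; values under 10 scored active.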 Values without a mark were called inactive. Activity calls are given as the source filed them.

Each compound was assayed on RPMI-8226 leukemia (assay: NCI-60 one-dose screen, 48 h (100 = growth as untreated, 0 = no growth, -100 = all killed)). Conditions: 10 µM unless noted.

Structure (SMILES) | growth
Clc1nc(Cl)c2ncn(CC3(Cn4cnc5c(Cl)nc(Cl)nc54)COC3)c2n1 | -63.5% (active)
C(=N\Nc1ncc(-c2cc3cc4c(cc3o2)OCO4)s1)/c1c[nH]c2ccccc12 | -22.4% (active)
COc1ccc(-c2nn(Cc3ccccc3)c3c2-c2oncc2CC3)cc1OC | 98.5%
COc1cc(/C=C/C(=O)c2c(C)oc3nc[nH]c(=O)c23)ccc1O | 122%
CCc1nc(C)cn1C(=O)OCc1nc2nc(Cl)nc(N3CCOCC3)c2[nH]1 | -33.1% (active)
O=C(Nc1ccccc1)Oc1ccccc1-c1ccccc1 | 96.5%
COc1ccc(C(O)c2cc3c(N)c(C(=O)Nc4ccccc4)sc3nc2C)cc1 (stereo unspecified) | 5.81% (active)
CCC(C)N(CCNc1cc(OC)cc2cccnc12)CCC(C)C (stereo unspecified) | 94.1%

Each compound was assayed on OVCAR-8 ovarian in the same assay as above. Conditions: 10 µM unless noted.

Structure (SMILES) | growth
O=C1Nc2ccccc2/C1=C\c1cccc(/C=C2/C(=O)Nc3ccccc32)n1 | -6.07% (active)
COc1ccc(/C=N/NC(=O)c2cccc3cc[nH]c23)cc1O | 48.8%
CCN1C(=O)N(CC)C2C1NN=c1s/c(=C3\C(=O)Nc4ccccc43)c(=O)n12 (stereo unspecified) | 31.6%
CC(C)(O)C1CCCN1C(=O)c1ccccc1I (stereo unspecified) | 109%
O=C1NC(=S)NC(=O)C1=Cc1cccc(C=C2C(=O)NC(=S)NC2=O)c1 | 104%
Cn1c2c(Cl)c(Cl)ccc2c2cc(N)[nH]c(=O)c21 | 73.7%
COc1ccc(-c2cnnc3c(-c4cccc(C(F)(F)F)c4)cnn23)cc1 | 19.6%
O=C1Nc2c(ccc(Cl)c2Cl)/C1=C/c1ccc([N+](=O)[O-])cc1 | 95.1%
COc1ccc(-c2nc(SCC(C)C)nc(N/N=C(/C)c3ccc(OC)c(OC)c3)c2C#N)cc1 | 93.4%
NS(=O)(=O)c1cccc(NC(=O)C(=O)C2C(=O)Nc3ccccc32)c1 (stereo unspecified) | 106%
O=S(=O)(c1cccc(NC2=Nc3cccc4cccc2c34)c1)N1CCCC1 | 83.7%
CCOC(=O)c1c(SC)nn(-c2cc(=O)[nH]c3ccc(Br)cc23)c1N | 95.6%
CC(=O)c1c[nH]c2ccc(-c3ccnc(Nc4ccc(NC(=O)C5CCCC5)c(CN5CCOCC5)c4)n3)cc12 | 7.02% (active)
COc1ccc(/C=C(/c2ccccc2)[N+](=O)[O-])cc1 | -7.29% (active)
O=C1Nc2c(ccc(Cl)c2Cl)/C1=C/c1ccccn1 | 81%
CCN(CCNc1cc(OC)cc2cccnc12)CCc1ccccc1 | 85.2%
COc1cc2nc(-c3ccc(C#N)cc3)[nH]c(=O)c2cc1OC | 102%

Structure (SMILES) | growth
CCCOc1nc(SCCC)nc2c1cnn2-c1ccccc1 | 99.2%
O=S(=O)(c1ccccc1)N1CCCc2ccccc21 | 99%
O=C(Nc1ccc(Cl)cc1)Nc1ccc(Cl)c(Cl)c1 | 21.2%
COc1cc(NCC(O)CN(CC(C)C)C2CCCC2)c2ncccc2c1 (stereo unspecified) | 86.5%
COc1ccc(Nn2c(SCC(=O)Nc3nc(-c4ccc(Cl)cc4)cs3)nc(C)c2C)cc1 | 43.9%
COc1cccc2c1C(=O)c1c(O)c3c(c(O)c1C2=O)C[C@@](O)(C(=O)CO)C[C@@H]3O[C@H]1C[C@H](N)[C@@H](O)[C@H](C)O1 | 7.14% (active)
Clc1ccc(N2N=C(c3cccc(Nc4ccncc4)c3)CC2c2ccc3c(c2)OCO3)cc1 (stereo unspecified) | 26.7%
O=C(N/N=C/c1ccncc1)c1ccccc1Nc1cccc(C(F)(F)F)c1 | 79.1%
COc1ccc(Cc2nc3cc(OC)c(OC)cc3c(=O)[nH]2)cc1 | 73.5%
COc1ccc(-c2c[nH]c(C(=O)O)c2-c2cc(OC)c3c(c2OC)OCO3)cc1 | 101%
Clc1ccc(N2N=C(c3cccc(Nc4ccncc4)c3)CC2c2ccccc2)cc1 (stereo unspecified) | 94.5%
COc1ccc(Cn2nc(-c3cc(OC)c(OC)c(OC)c3)c3c2CCc2cnoc2-3)cc1OC | 79%
COc1cc2nnn3c4ncccc4c(N=O)c3c2cc1OC | 14.3%
Clc1nc(Cl)c2ncn(CC3(Cn4cnc5c(Cl)nc(Cl)nc54)COC3)c2n1 | -83.7% (active)
C(=N\Nc1ncc(-c2cc3cc4c(cc3o2)OCO4)s1)/c1c[nH]c2ccccc12 | -12.1% (active)
COc1ccc(-c2nn(Cc3ccccc3)c3c2-c2oncc2CC3)cc1OC | 89%
